# USP17 block: inhibitors of human USP17 deubiquitinase. AID 1645855. actives 6.5% (n = 47,000). inhibition, % at 50 µM. A8MUK1. purified USP17, Ub-rhodamine cleavage fluorescence, 3 h
# USP8 block: blocks human USP8 ubiquitin-rhodamine cleavage. P40818. purified USP8, Ub-rhodamine cleavage fluorescence, 30 min. inhibition, % at 20 µM. actives 4.2% (n = 47,000). AID 1645853
# USP30 inh: inhibitors of human USP30 deubiquitinase; purified USP30, Ub-rhodamine cleavage fluorescence; inhibition, % at 25 µM; actives 5.3% (n = 47,000); AID 1645860; Q70CQ3
# Numbers without * were called inactive; i = inactive; / = no result shown. Sampled rows, rich in hits. Any-hit rate of the full collection: about 12%. No stated cut-off is given here; in the data, active means inhibition above about 30%; inactive means the rest.
SMILES,USP17 block,USP8 block,USP30 inh
COc1cccc(/C=C/C(=O)Nc2ccc(C)c(Cl)c2)c1,26,32*,40*
COc1noc(C2CCN(C(=O)NC3CCOCC3)CC2)c1C,0,0,-10
CCCCOc1ccc(C(=O)Nc2c3c(nn2-c2ccccc2C)CSC3)cc1,46*,29,25
Cn1cccc1C1CCCCCN1C(=O)Cn1cccn1 (configuration not stated),-21,-2,-7
O=C(NC1CCCCC1)NC(CO)c1ccccc1 (configuration not stated),16,1,15
Cc1cc(C(=O)COc2ncnc3sccc23)c(C)n1-c1ccc2c(c1)OCO2,57*,8,/
COc1ccc(CNC(=O)CCc2nc3sc4c(c3c(=O)[nH]2)CCCCC4)cc1,51*,-3,-48
CCOC(=O)CCC(=O)Nc1c(C(=O)Nc2ccc3c(c2)OCCO3)oc2ccccc12,15,-51,9
CCN1CCc2c(cccc2-n2nnc(C(=O)N3CCCC3)c2C)C1,-22,-12,-45
Cc1ccccc1C(=O)Nc1cccc(SC(C(=O)Nc2ccc(O)c(C(=O)O)c2)c2ccccc2)c1 (configuration not stated),28,2,38*
Cc1cccc2c1NC(=O)[C@]21[C@@H](C(=O)c2ccccc2)[C@]2(C(=O)Nc3ccccc32)[C@@H]2CCCN21,-25,4,-112
Cc1cc(C)cc(-c2nc(SCC(=O)N3CCCC3)c3c(=O)n(C)c(=O)n(C)c3n2)c1,/,14,36*
Cn1c(N2CCN(C(=O)c3ccccc3F)CC2)cc(=O)n(C)c1=O,7,8,12
Oc1ccc2ccccc2c1CN1CCCC1,17,38*,-2
Cc1nc(-c2cccc(S(=O)(=O)NCc3ccc(N(C)C)cc3)c2)no1,0,2,-11
Cc1ccccc1C(=O)Nc1ccc(C)c(N2CCCC2=O)c1,2,9,-18
COc1ccc(CCNC(=O)Cn2cc(S(=O)(=O)Cc3ccc(C)cc3)c3ccccc32)cc1OC,16,2,-3
CNc1nc(C2CCCN(C(=O)C3(c4ccccc4)CCOCC3)C2)nc2c1CCN(C)C2 (configuration not stated),-4,1,-13
Cc1noc(C)c1-c1ccc(S(=O)(=O)Nc2cccc(F)c2)cc1,-3,-5,-16
CCc1[nH]c(=O)cc2cc(OC)c(OC)cc12,94*,91*,82*
COc1ccc(S(=O)(=O)c2cnc3cc(OC)c(OC)cc3c2NCc2ccccc2)cc1,0,-14,-1
Cc1cccc(C)c1NC(=O)CCc1nc(CSc2nc3ccccc3o2)no1,10,-76,31*
Cc1ccc(C(=O)N2C[C@H](Oc3ccccn3)[C@H]3OCCC[C@H]32)cn1,-3,-51,14
O=C1COC2(CCN(c3ncc(F)cn3)CC2)CN1Cc1ccccc1,-51,-154,-79
CC(=O)N1CCc2cc(S(=O)(=O)NCCC(=O)Nc3cccc(C)c3C)ccc21,34*,25,64*
SMILES,USP17 block,USP8 block,USP30 inh
O=C(Nc1ccc2c(c1)OCO2)c1cc(-c2ccncc2)nc2ccccc12,15,35*,-39
Cc1csc(-c2cc(C3CCN(C(C)C)CC3)nc(C)n2)n1,13,16,10
CCOc1ccc2[nH]c(=O)c(-c3nc4ccc(C)cn4c3NC3CCCCC3)cc2c1,-7,-77,-147
CC1CCN(S(=O)(=O)c2cc(C(=O)N3CCCCC3)n(C)c2)CC1,-4,7,-15
CN1C(=O)COc2ccccc2C/C=C/C[C@@H]2[C@H]1CCCN2C(=O)CCCn1cncn1,0,1,1
CN1CCN(C2=Cc3ccccc3Sc3cc4c(cc32)CCC4)CC1,8,11,16
COC(=O)c1c(-c2c(Cl)cccc2Cl)noc1/C=C/Nc1ccc(C(=O)O)cc1,7,26,-35
CCc1ccc(-c2cn3ccn(-c4ccccc4OC)c(=O)c3n2)cc1,2,13,-10
Fc1ccc(-c2nn3c(-c4ccc5c(c4)OCO5)nnc3s2)cc1,17,64*,18
CCOc1ccc(N(CC(=O)NCc2ccccn2)S(=O)(=O)c2ccc(SC)cc2)cc1,-4,-3,0
O=C(c1ccco1)N1CCCC(c2ccnc3ncnn23)C1 (configuration not stated),0,14,12
CC(=O)c1cccc(NC(=O)CSc2nnc(-c3ccncc3)n2Cc2ccccc2)c1,0,-44,-10
CCc1ccc(-c2cc(C(=O)N3CCN(C(=O)c4ccco4)CC3)[nH]n2)cc1,1,-6,-12
O=C(Nc1ccccc1Cl)N(Cc1cc2cc3c(cc2[nH]c1=O)OCCO3)C1CCCCC1,52*,5,-6

# Bioassay records as filed in PubChem BioAssay.
